Measurements: PubChem BioAssay AID2284192 (EPA ToxCast)
The source made the active and inactive calls. Rule for the calls: active = hit-call score of the fitted dose curve at least 0.9, where 1 is the maximum; inactive = score below 0.9.

Target: human Opioid Receptor mu (MOP) Agonism, OPRM1 (gene 4988) (UniProt P35372)
Assay: ERF_FR_GPCR_hOPRM1: Eurofins (ERF) G Protein-Coupled Receptor (GPCR) Radioligand Binding LeadHunter Assay for human Opioid Receptor mu (MOP) Agonism
Method: ERF_FR_GPCR_hOPRM1 is a biochemical, single-readout assay that uses extracted gene-proteins in a cell-free assay. Measurements were taken 2 hour after chemical dosing in a 96-well plate. See mu (MOP) Human Opioid GPCR Binding (Agonist Radioligand) Assay, Cerep.ERF_FR_GPCR_hOPRM1 is an assay component calculated from the ERF_FR_GPCR_hOPRM1 assay. It is designed to measure radioligand binding using a type of binding reporter as detected by scintillation counting with radiometry technology.Data from the assay component ERF_FR_GPCR_hOPRM1 was analyzed at the assay endpoint, ERF_FR_GPCR_hOPRM1, in the positive analysis fitting direction relative to DMSO as the negative control and baseline of activity. Using a type of binding reporter, gain-of-signal activity can be used to understand changes in binding as they relate to gene OPRM1. To generalize the intended target to other relatable targets, this assay endpoint is annotated to the gpcr intended target family, where the subfamily is opioid.
Human cells are incubated for 60 minutes at room temprature with [3H]DAMGO ligand (0.1 nM) and DAMGO as control inhibitor. Test Sample Requirements: Minimum for 1) Screen: 60 ul of 10 mM stock -OR- 1 mg (pre-weighed) for 10 uM final testing. 2) Dose Response: 90 ul of 10 mM stock -OR- 1 mg (pre-weighed) for a top concentration at 10 uM.

Sequence of human Opioid Receptor mu (MOP) Agonism, OPRM1 (gene 4988) (P35372 whole entry, looked up): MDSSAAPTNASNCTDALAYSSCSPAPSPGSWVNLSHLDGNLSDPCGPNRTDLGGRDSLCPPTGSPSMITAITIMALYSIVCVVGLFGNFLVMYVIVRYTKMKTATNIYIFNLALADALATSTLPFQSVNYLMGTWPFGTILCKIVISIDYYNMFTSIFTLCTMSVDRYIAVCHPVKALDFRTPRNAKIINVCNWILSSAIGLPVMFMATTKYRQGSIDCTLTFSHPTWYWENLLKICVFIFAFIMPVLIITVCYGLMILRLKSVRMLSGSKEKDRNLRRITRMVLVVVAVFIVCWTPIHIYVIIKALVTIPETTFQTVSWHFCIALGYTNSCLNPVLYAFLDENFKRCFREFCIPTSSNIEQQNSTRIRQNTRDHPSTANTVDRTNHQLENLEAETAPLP

SMILES	AC50
O=C(/C=C/c1ccc(O)cc1)CC(=O)/C=C/c1ccc(O)cc1	419 nM (active)
